From PubChem
MEKK3 PB1 HTS – MEKK3-MEK5 PB1 interaction, increase or decrease; Q99759; bead-based flow cytometry, Alexa488-MEK5 binding to MEKK3; actives lie on both sides; 0 = blocked by unlabeled MEK5, 100 = vehicle; 290,000 tested, 1.4% active; binding response (% of control), % at 10 µM;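 active = binding response more than 3 SD above or below the average of its plate-row segment, actives on both sides; inconclusive = wells at one plate position flagged as instrument error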;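 also: Alexa488 bead fluorescence after subtracting the streptavidin-only scavenger bead signal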
Target sequence (Q99759 whole entry, looked up): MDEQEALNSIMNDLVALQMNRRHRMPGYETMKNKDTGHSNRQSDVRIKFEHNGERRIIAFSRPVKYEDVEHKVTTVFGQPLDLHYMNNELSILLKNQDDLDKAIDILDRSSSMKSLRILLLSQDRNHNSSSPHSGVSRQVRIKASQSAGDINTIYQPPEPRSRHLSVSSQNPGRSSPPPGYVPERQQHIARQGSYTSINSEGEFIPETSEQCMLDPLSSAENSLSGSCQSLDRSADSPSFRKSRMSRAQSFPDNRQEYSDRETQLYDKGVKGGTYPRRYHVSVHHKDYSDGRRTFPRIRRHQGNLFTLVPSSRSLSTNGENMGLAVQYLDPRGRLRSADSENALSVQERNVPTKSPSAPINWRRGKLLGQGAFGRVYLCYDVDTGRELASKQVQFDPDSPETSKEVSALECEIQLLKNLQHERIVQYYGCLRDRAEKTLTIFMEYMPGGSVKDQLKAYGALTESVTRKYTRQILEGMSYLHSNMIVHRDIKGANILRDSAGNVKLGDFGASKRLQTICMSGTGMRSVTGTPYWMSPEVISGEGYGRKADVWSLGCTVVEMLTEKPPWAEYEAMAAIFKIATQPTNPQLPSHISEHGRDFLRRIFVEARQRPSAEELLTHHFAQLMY
MEKK2 mut-MEK5 – signal of MEK5 binding to mutant human MEKK2 PB1 domain; bead flow cytometry, Alexa488-MEK5 binding to MEKK2 mutant; percent response, % at 10 µM; 290,000 tested, 0.35% active; in the data active = percent response above about 24%, passing the limit was not always enough
MEKK2wt PB1 HTS – raises or lowers MEK5 binding to wildtype human MEKK2 PB1 domain; binding response (% of control), % at 10 µM; Q9Y2U5; bead flow cytometry, Alexa488-MEK5 binding to MEKK2 WT; actives lie on both sides; 290,000 tested, 1.1% active; in the data active = binding response below about 67% or above about 130%; inconclusive = no clear call, values can overlap the other calls; inactive = in between
UBC13 polyUb – human UBC13 polyubiquitination inhibition. AID 485273. P61088. inhibition, % at 20 µM. 330,000 tested, 0.47% active. UBC13 polyubiquitin chain formation, TR-FRET; in the data active = inhibition above about 45%, passing the limit was not always enough; inconclusive = no clear call, values can overlap the other calls
Casp3 UBC13 ctr – inhibits human caspase-3 in UBC13 counter-screen; shares compounds with UBC13 polyUb; Recombinant caspase-3, Caspase-Glo 3/7 luminescence, 60 min; inhibition, % at 20 µM; 1,400 tested, 4% active;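 active = mean inhibition across replicates above about 26%, limit read from the data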;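 also: plate controls were DMSO with caspase-3 for no effect and DMSO wells lacking enzyme for full effect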
UBC13 confirm – confirmation of human UBC13 polyubiquitin inhibitors; inhibition, % at 10 µM; 1,400 tested, 68% active; shares compounds with UBC13 polyUb; UBC13 polyubiquitination, TR-FRET, biochemical; AID 488859; in the data active = inhibition above about 45%; inconclusive = no clear call, values can overlap the other calls
* marks the source's active call; other numbers are inactive results; ? = inconclusive; · = no result shown. Rows were chosen to be rich in hits. Some 2.3% of all compounds tested hit in one or more screens of this group.

SMILES	MEKK3 PB1 HTS	MEKK2 mut-MEK5	MEKK2wt PB1 HTS	UBC13 polyUb	Casp3 UBC13 ctr	UBC13 confirm
CCN(CC)S(=O)(=O)c1ccc(C(=O)NNC(=O)C2CCN(S(=O)(=O)c3ccc(Cl)cc3)CC2)cc1	97	-1	97	78*	0	77*
CN(C)CCOc1ccc(-c2c(-c3ccccc3)sc3ccccc23)cc1	·	·	·	82*	-2	90*
C#CCNC(=O)C1=C[C@H](c2cn(C(C)=O)c3ccccc23)C[C@H](OCc2ccc(CO)cc2)O1	83	-15	80	63*	-2	46*
CC(=O)n1cc([C@H]2C=C(C(=O)Nc3ccccc3)O[C@@H](OCc3ccc(CO)cc3)C2)c2ccccc21	99	0	99	64*	7	58*
CCc1ccccc1NC(=O)CN1CCN(C(=O)CN2C(=O)NC3(CCCC3)C2=O)CC1	·	·	·	3	·	·
COc1ccc(C(=O)NC(=S)NNC(=O)c2ccc(NC(C)=O)cc2)cc1Br	97	-7	96	71*	1	104*
CCCCCC(=O)Nc1cccc(C2=NOC3(C2)C[C@H](C(N)=O)N(C(=O)c2ccccc2C(=O)c2ccccc2)C3)c1 (some centres undefined)	84	0	99	8	·	·
CCNc1nc(NC(C)CC)nc(Oc2ccc(OCC)nn2)n1 (centres undefined)	92	-3	95	-2	·	·
O=C(Nc1ccc(F)cc1F)c1ccc(-n2cccn2)c([N+](=O)[O-])c1	104	2	105	3	·	·
CCOc1ccc(NS(=O)(=O)c2cc(C(=O)NCCCN3CCOCC3)ccc2C)cc1	·	·	·	74*	-2	94*
CCOC(=O)Cn1cncc1-c1ccc([N+](=O)[O-])cc1	103	1	101	-13	·	·
CCOc1ccc(NC(=O)c2c3c(nc4ccccc24)CCC3)cc1	95	-5	92	2	·	·
COc1ccc2oc(C(=O)Nc3cccc(S(=O)(=O)N4CCOCC4)c3)c(C)c2c1	·	·	·	11	·	·
O=C(Nc1ccncc1)Nc1cccc(Cl)c1	96	-8	98	8	·	·
C=CC[C@H](CC(=O)NCCO)C(=O)N[C@H](COC(=O)[C@H](CC=C)CC(=O)OC(C)(C)C)Cc1c[nH]c2ccccc12	·	·	·	17	·	·
Cc1ccc2nc(-c3cccc(N)c3)[nH]c2c1	106	13	97	11	·	·
O=C(O)CNC(=O)c1ccc(NC(=O)/C(=C/c2ccccc2)NC(=O)c2ccccc2)cc1	104	2	105	-5	·	·
Cc1ccc2nc(-c3ccccc3)cc(C(=O)N(C)CC(=O)Nc3ccccc3Br)c2c1	·	·	·	-2	·	·
Cc1ccc(CS(=O)(=O)c2ncc(Cl)c(C(=O)Nc3nnc(C(C)C)s3)n2)cc1	95	-1	94	50*	1	63*
O=C(c1ccc2nccnc2c1)N1CCCC(N2CCN(c3ccc(F)cc3)CC2)C1 (centres undefined)	99	-7	100	-10	·	·
CCOC(=O)c1nn(-c2ccccc2)c(=O)cc1OCC(=O)Nc1ccccc1OCC	·	·	·	57*	-2	?
O=C(CCNC(=O)Cn1ccc2ccccc2c1=O)NCCN1CCN(c2ccccc2F)CC1	95	2	100	91*	2	101*
Cc1[nH]n(-c2ccccc2)c(=O)c1C=Nc1ccc(S(=O)(=O)N(C)C)cc1	105	-2	103	-4	·	·
CC(C)(C)OC(=O)[C@H](Cc1ccccc1)NC(=O)c1nc[nH]c1C(=O)N[C@@H](CCCCN)C(=O)OC(C)(C)C	·	·	·	73*	-4	76*
CCOC(=O)c1sc(NC(=O)CC)nc1C	104	2	100	5	·	·
SMILES	MEKK3 PB1 HTS	MEKK2 mut-MEK5	MEKK2wt PB1 HTS	UBC13 polyUb	Casp3 UBC13 ctr	UBC13 confirm
CCN1C(=O)/C(=C2/Sc3ccccc3N2CC)SC1=S	99	-1	95	-7	·	·
NC(=S)N=Nc1c(O)n(C2OC(=O)c3ccccc32)c2ccccc12 (centres undefined)	·	·	·	88*	0	104*
NC(=S)N=Nc1c(O)n(CCCl)c2ccccc12	103	1	97	90*	-4	85*
Cc1nc(N)sc1C(=O)N/N=C/c1c[nH]c2ccccc12	104	6	105	79*	14	114*
O=C(CCCCCn1c(SCc2ccncc2)nc2ccccc2c1=O)NCc1ccco1	97	1	101	69*	-3	47*
CC(C)(O)C#Cc1ccc(C(=O)N2CCN(c3ccc(F)cc3)CC2)cc1	93	-14	83	0	·	·
